{"source": "PubChem BioAssay", "key": {"[1]": {"molecular_target": "Cell division control protein 42 homolog (Homo sapiens) (UniProt P60953)", "sequence (P60953 whole entry, looked up)": "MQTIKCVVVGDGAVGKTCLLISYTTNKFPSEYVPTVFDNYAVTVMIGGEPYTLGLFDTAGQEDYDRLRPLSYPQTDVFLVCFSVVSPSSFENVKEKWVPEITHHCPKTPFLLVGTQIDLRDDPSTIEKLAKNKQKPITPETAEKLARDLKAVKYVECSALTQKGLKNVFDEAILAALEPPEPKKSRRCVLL", "assay": "activated mutant Cdc42 GTP-binding inhibitors, dose response, biochemical, multiplex bead flow cytometry, Bodipy-FL-GTP (AID 1333)"}, "[2]": {"molecular_target": "Cell division control protein 42 homolog (Homo sapiens) (UniProt P60953)", "assay": "wildtype Cdc42 GTP-binding inhibitors, dose response, biochemical, multiplex bead flow cytometry, Bodipy-FL-GTP (AID 1334;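 active means fitted half-maximal concentration within the tested range, moderate curve steepness, significant signal drop, and little compound fluorescence or bead-linkage interference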)", "settings": "bead-based flow cytometry, Bodipy-FL-GTP binding to GST-Cdc42; at 100 µM (top of the series) unless noted"}, "[3]": {"molecular_target": "GTPase HRas (Homo sapiens) (UniProt P01112)", "sequence (P01112 whole entry, looked up)": "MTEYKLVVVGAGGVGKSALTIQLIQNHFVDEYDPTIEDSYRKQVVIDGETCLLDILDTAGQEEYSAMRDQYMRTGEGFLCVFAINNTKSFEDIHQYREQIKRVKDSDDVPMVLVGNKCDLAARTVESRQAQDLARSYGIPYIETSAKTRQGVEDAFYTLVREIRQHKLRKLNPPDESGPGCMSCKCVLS", "assay": "inhibitors of GTP binding to wildtype Ras, dose response, biochemical, multiplex bead flow cytometry (AID 1335;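 active means fitted half-maximal concentration within 10 nM to 100 µM, steepness 0.5 to 2, significant signal drop, low assay interference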)", "settings": "bead-based flow cytometry, Bodipy-GTP binding to GST-Ras; at 100 µM (top of the series) unless noted"}, "[4]": {"test_system": "Ras-related protein Rab-7a (dog), GTP binding", "assay": "Rab7 GTP binding inhibitors, potency, dose response, biochemical, wildtype, multiplex bead flow cytometry (AID 1336; call rule not given here)"}, "[5]": {"molecular_target": "GTPase HRas (Homo sapiens) (UniProt P01112)", "assay": "activated Ras mutant GTP binding inhibitors, dose response, biochemical, multiplex bead flow cytometry (AID 1341;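 active means dose-response curve with midpoint inside the tested range, moderate steepness, significant amplitude and little compound fluorescence or bead-attachment interference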;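 further: GST-tagged constitutively activated Ras mutant immobilized on beads and multiplexed with other GTPases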)"}, "[6]": {"molecular_target": "Ras-related C3 botulinum toxin substrate 1 (Homo sapiens) (UniProt P63000)", "assay": "wildtype Rac1 GTP binding inhibitors, dose response, biochemical, multiplex bead flow cytometry (AID 1340;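 active means dose curve with midpoint inside tested range, moderate steepness, plateau gap beyond fit error, low compound glow and bead-link interference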)", "settings": "GST-Rac1 beads, Bodipy-FL-GTP binding; at 100 µM (top of the series) unless noted"}, "[7]": {"assay": "RPL19A-GFP modulators, yeast TOR pathway, confirmation, cell-based, S. cerevisiae, flow cytometry, cherry picks, mother/daughter gates (AID 2270;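 active means GFP response below 50% of the DMSO control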)", "settings": "S. cerevisiae RPL19A-GFP strain, 3 h, at 10 µM, stronger effect = lower value, 100 = same GFP as DMSO wells"}, "[8]": {"assay": "LAP4-GFP expression modulators in yeast, confirmation, cell-based, cherry picks, flow cytometry, mother/daughter gates (AID 2271;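 active means GFP response above 150% of the DMSO control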;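 further: ratio of sample to DMSO plate mean so 100% equals DMSO level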)", "settings": "S. cerevisiae LAP4-GFP strain, 3 h, at 10 µM, stronger effect = higher value, 100 means same as DMSO control"}, "[9]": {"assay": "modulators of MEP2-GFP levels in yeast, confirmation, S. cerevisiae, flow cytometry GFP, cherry picks (AID 2272;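 active means GFP response above 150% of the DMSO control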;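 further: ratio of well signal to plate DMSO mean so 100% equals DMSO level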)", "settings": "S. cerevisiae MEP2-GFP strain, 3 h, at 10 µM, stronger effect = higher value"}, "[10]": {"assay": "AGP1-GFP expression modulators, hit retest, confirmation, cell-based, flow cytometry, S. cerevisiae, cherry picks (AID 2273;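 active means GFP response above 150% of the DMSO level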;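 further: median GFP channel fluorescence over the whole cell population gate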)", "settings": "S. cerevisiae AGP1-GFP strain, 3 h, at 10 µM"}, "[11]": {"assay": "modulators of CIT2-GFP expression in yeast, confirmation, S. cerevisiae, GFP fusion, cherry picks, mother/daughter gates (AID 2274;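 active means GFP response above 150% of the DMSO level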)", "settings": "S. cerevisiae CIT2-GFP strain, flow cytometry, 3 h, at 10 µM, stronger effect = higher value"}, "[12]": {"settings": "measured here: daughter cell gate"}, "[13]": {"settings": "measured here: mother cell gate"}}, "note": "For some of these results: Entries with a potency or affinity are not part of this list. The source made the active and inactive calls.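 How the source made its calls, unless noted: active means fitted half-maximal concentration within the tested dose range, moderate curve steepness, a statistically real signal drop, and little compound fluorescence or tag-binding interference; inactive means the rest.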"}
{"smiles": "CCOC(=O)c1nc(Nc2ccc(C(C)=O)cc2)c2ccccc2n1", "values": [{"measurement": "outcome", "setting": "[1]", "result": "inactive"}, {"measurement": "fluorescence, percent of control (lower = inhibition)", "setting": "[2]", "result": 36, "unit": "%"}, {"measurement": "GTP binding, percent of control", "setting": "[3]", "result": 80.4, "unit": "%"}, {"measurement": "outcome", "setting": "[4]", "result": "inactive"}, {"measurement": "outcome", "setting": "[5]", "result": "inactive"}]}
{"smiles": "COC(=O)n1c(=S)oc2cc(Cl)ccc21", "values": [{"measurement": "outcome", "setting": "[1]", "result": "inactive"}, {"measurement": "fluorescence, percent of control (lower = inhibition)", "setting": "[2]", "result": 58.3, "unit": "%"}, {"measurement": "GTP binding, percent of control", "setting": "[3]", "result": 154, "unit": "%"}, {"measurement": "outcome", "setting": "[4]", "result": "inactive"}, {"measurement": "GTP binding signal, raw median fluorescence (lower = inhibition) (MCF (arbitrary fluorescence units))", "setting": "[6]", "result": 170}, {"measurement": "outcome", "setting": "[5]", "result": "inactive"}, {"measurement": "GFP response vs DMSO", "setting": "[7]", "result": "106% (inactive)"}, {"measurement": "GFP response vs DMSO", "setting": "[7]; [12]", "result": 93.9, "unit": "%"}, {"measurement": "GFP response vs DMSO", "setting": "[7]; [13]", "result": 94.5, "unit": "%"}, {"measurement": "GFP response relative to DMSO", "setting": "[8]", "result": "126% (inactive)"}, {"measurement": "GFP response relative to DMSO", "setting": "[8]; measured here: daughter cell gate response", "result": 105, "unit": "%"}, {"measurement": "GFP response relative to DMSO", "setting": "[8]; measured here: mother cell gate response", "result": 110, "unit": "%"}, {"measurement": "GFP response vs DMSO", "setting": "[9]", "result": "141% (inactive)"}, {"measurement": "GFP response, % of DMSO", "setting": "[10]", "result": "111% (inactive)"}, {"measurement": "GFP response, % of DMSO", "setting": "[11]", "result": "121% (inactive)"}, {"measurement": "GFP response, % of DMSO", "setting": "[11]; [12]", "result": 98.3, "unit": "%"}, {"measurement": "GFP response, % of DMSO", "setting": "[11]; [13]", "result": 100, "unit": "%"}]}
{"smiles": "Oc1ccc(NC(=S)N=Nc2c(O)[nH]c3ccccc23)cc1", "values": [{"measurement": "outcome", "setting": "[1]", "result": "inactive"}, {"measurement": "fluorescence, percent of control (lower = inhibition)", "setting": "[2]", "result": 16.7, "unit": "%"}, {"measurement": "GTP binding, percent of control", "setting": "[3]", "result": 62.5, "unit": "%"}, {"measurement": "outcome", "setting": "[4]", "result": "inactive"}, {"measurement": "GTP binding signal, raw median fluorescence (lower = inhibition) (MCF (arbitrary fluorescence units))", "setting": "[6]", "result": 62.8}, {"measurement": "outcome", "setting": "[5]", "result": "inactive"}]}
